These results are taken from the antibiotic and cytotoxicity screens of Wong et al. (2023).

Structures are written as SMILES. The campaign covered roughly 39,000 compounds. About 3,300 (8.5%) were called active. The sample holds actives, similar compounds and a random draw of the others, so the mix is not that of the screen.

In this assay the test system is HepG2. The assay is described as follows: cytotoxicity call (relative viability < 0.9). Particulars: 10 µM.
As to `O=C(O)C=Cc1ccc(O)c(O)c1`, the cytotoxicity call is “inactive”.
Regarding `Cc1ccc(S(=O)(=O)N(C)C[C@@H]2OCCCC[C@@H](C)Oc3ccc(NC(=O)C4CCCCC4)cc3C(=O)N([C@H](C)CO)C[C@H]2C)cc1`, the cytotoxicity call is “inactive”.
In the case of `C[C@H]1CN([C@@H](C)CO)C(=O)c2cccc(NC(=O)Nc3ccccc3)c2O[C@@H]1CN(C)Cc1ccc(C(=O)Nc2ccccc2N)cc1` it was “inactive”.
As for `Cn1nnnc1NCc1ccccc1`, the cytotoxicity call was “inactive”.
Take `COCC(=O)Nc1ccc2c(c1)C(=O)N(C)C[C@H](OC)[C@H](C)CN(C(=O)Cc1cccnc1)[C@@H](C)CO2`: the cytotoxicity call is “inactive”.
For `C[C@H]1CN([C@@H](C)CO)C(=O)Cc2cc(NC(=O)Nc3cccc4ccccc34)ccc2O[C@H]1CN(C)Cc1ccc(C(=O)O)cc1`, the cytotoxicity call was “inactive”.
As to `C[C@@H]1CN([C@H](C)CO)C(=O)c2cc(C#CC3(O)CCCC3)cnc2O[C@@H]1CN(C)S(C)(=O)=O`, the cytotoxicity call was “inactive”.
Regarding `CCOc1ccc(-n2c([C@@H](C)N(Cc3cccnc3)C(=O)Cc3ccc(F)c(C(F)(F)F)c3)nc3ncccc3c2=O)cc1`, the cytotoxicity call is “inactive”.
On to `COc1oc(C(=O)NC2CCCCC2)c(-c2ccc(Cl)cc2)c1S(=O)(=O)c1ccc(Cl)cc1`, for which the cytotoxicity call was “inactive”.
In the case of `Cc1ccc(S(=O)(=O)Nc2ccc3c(c2)C(=O)N([C@@H](C)CO)C[C@H](C)[C@H](CN(C)C(=O)Nc2cccc4ccccc24)OCCCC[C@@H](C)O3)cc1` it was “inactive”; in that of `COc1ccccc1S(=O)(=O)N[C@H]1CC[C@@H](CCNC(=O)C2CCOCC2)O[C@H]1CO`, “inactive”.
The entry for `CNC[C@H]1Oc2c(NS(=O)(=O)c3cn(C)cn3)cccc2C(=O)N([C@@H](C)CO)C[C@@H]1C` is “inactive”; for `C[C@@H]1CN([C@@H](C)CO)C(=O)Cc2cc(NS(C)(=O)=O)ccc2O[C@@H]1CN(C)S(=O)(=O)c1cccs1` it is “inactive”; for `COc1ccc(CN(C)C[C@H]2Oc3ccc(NC(=O)Cn4cnnn4)cc3CC(=O)N([C@H](C)CO)C[C@H]2C)cc1` it is “inactive”.
Turning to `C[C@@H]1CN([C@@H](C)CO)C(=O)Cc2cc(NS(=O)(=O)c3ccc(F)cc3)ccc2O[C@H]1CN(C)Cc1ccc(Oc2ccccc2)cc1`, the cytotoxicity call was “inactive”.
`Cc1cccc(C(=O)O)c1O`: the cytotoxicity call is “inactive”.
In the case of `COc1ccc(S(=O)(=O)N(C)C[C@H]2Oc3ccc(NS(=O)(=O)c4ccccc4)cc3C(=O)N([C@@H](C)CO)C[C@H]2C)cc1` it was “inactive”; in that of `C[C@H]1CN([C@@H](C)CO)C(=O)c2cccc(NS(C)(=O)=O)c2O[C@H]1CN(C)S(=O)(=O)c1cccs1`, “inactive”.
The entry for `C[C@H]1CCCCO[C@H](CN(C)CC2CC2)[C@@H](C)CN([C@@H](C)CO)C(=O)c2cc(NC(=O)Nc3ccccc3)ccc2O1` is “inactive”; for `C[C@H]1CN([C@@H](C)CO)C(=O)Cc2cc(NC(=O)Nc3ccccc3)ccc2O[C@H]1CN(C)Cc1ccc(Cl)c(Cl)c1` it is “active”.
In the case of `C[C@H]1CN([C@@H](C)CO)C(=O)c2cc(NS(=O)(=O)c3cn(C)cn3)ccc2O[C@@H]1CN(C)S(=O)(=O)c1ccc(Cl)cc1` it was “inactive”.
With `C[C@@H]1CN([C@@H](C)CO)S(=O)(=O)c2ccc(C#CC3CC3)cc2O[C@H]1CN(C)C(=O)C1CCCCC1`, the cytotoxicity call is “inactive”.
Take `CN(C)C(CCOc1cccc2ccccc12)c1ccccc1.Cl` (configuration not stated): the cytotoxicity call is “active”.
On to `Cc1ccc(S(=O)(=O)N(C)C[C@@H]2OCCCC[C@H](C)Oc3ccc(NS(=O)(=O)c4ccc(Cl)cc4)cc3C(=O)N([C@H](C)CO)C[C@H]2C)cc1`, for which the cytotoxicity call was “active”.
Regarding `C[C@@H]1CN([C@H](C)CO)C(=O)c2cc(NC(=O)C3CCCCC3)ccc2O[C@@H](C)CCCCO[C@@H]1CN(C)C(=O)c1ccncc1`, the cytotoxicity call was “inactive”.
Turning to `O=C(Nc1ccc(Oc2ccc(Cl)cc2)c(Cl)c1)c1cc(I)cc(I)c1O`, the cytotoxicity call was “active”.
The entry for `Cn1c(=O)c2c(ncn2C[C@@H](O)CO)n(C)c1=O` is “inactive”; for `CC(C)(C)c1cc(C(=O)NN)no1` it is “inactive”; for `Cc1cc(-c2ccc3ccccc3n2)nc2ccc3ccccc3c12` it is “inactive”.
The entry for `C[C@H](CO)N1C[C@H](C)[C@H](CN(C)Cc2ccc(Oc3ccccc3)cc2)Oc2ccc(NS(=O)(=O)c3ccccc3)cc2CC1=O` is “inactive”.
In the case of `Cc1noc(C)c1S(=O)(=O)Nc1ccc2c(c1)C(=O)N([C@@H](C)CO)C[C@H](C)[C@H](CN(C)C(=O)Nc1ccc3c(c1)OCO3)O2` it was “inactive”; in that of `CC(C)NC(=O)Nc1ccc2c(c1)C(=O)N([C@H](C)CO)C[C@@H](C)[C@H](CN(C)Cc1ccc(Cl)c(Cl)c1)OCCCC[C@@H](C)O2`, “active”.
`COCC(=O)Nc1ccc2c(c1)OC[C@H](C)N(C(=O)Cc1ccccn1)C[C@H](C)[C@@H](OC)CN(C)C2=O`: the cytotoxicity call was “inactive”.
`COc1ccc(CN(C)C[C@@H]2Oc3c(NS(=O)(=O)c4cn(C)cn4)cccc3C(=O)N([C@@H](C)CO)C[C@@H]2C)cc1`: the cytotoxicity call is “inactive”.
In the case of `O=C(N[C@H](c1ccc(F)cc1)c1ccc2ccccc2n1)C1CCN(CCOc2ccc(Cl)cc2Cl)CC1` it was “inactive”.
As to `Oc1ccc2ccccc2c1`, the cytotoxicity call was “inactive”.
The entry for `O=C1CN(S(=O)(=O)Cc2ccccc2)C[C@@H]2[C@H](c3ccc(C#Cc4cccc(F)c4)cc3)[C@@H](CO)N12` is “inactive”.
In the case of `Oc1ccc2ccccc2c1` [beta-NAPHTHOL ] it was “active”; in that of `C[C@@H]1CN([C@@H](C)CO)C(=O)c2cc(NC(=O)c3ccncc3)ccc2O[C@@H]1CN(C)S(=O)(=O)c1cccs1`, “inactive”.
With `C[C@@H]1CN([C@@H](C)CO)C(=O)c2cccc(NC(=O)Nc3ccc(C(F)(F)F)cc3)c2O[C@@H]1CN(C)S(=O)(=O)c1ccc(Cl)cc1`, the cytotoxicity call was “inactive”.
As for `CNC[C@H]1OCCCC[C@H](C)Oc2ccc(NC(=O)c3ccncc3)cc2C(=O)N([C@H](C)CO)C[C@@H]1C`, the cytotoxicity call is “inactive”.
In the case of `C[C@H]1CN([C@@H](C)CO)C(=O)Cc2cc(NS(=O)(=O)c3cccs3)ccc2O[C@@H]1CN(C)S(=O)(=O)c1cn(C)cn1` it was “inactive”.
For the compound `C[C@H]1CN([C@@H](C)CO)C(=O)c2cc(NC(=O)Nc3ccc4c(c3)OCO4)ccc2O[C@H]1CN(C)Cc1ccc(-c2ccccc2)cc1`, the cytotoxicity call is “inactive”.
On to `[N-]=[N+]=Nc1ccccc1C[C@]1(C(=O)N2CCCCC2)N=C(c2ccc(OCCCO)cc2)O[C@H]1c1ccccc1`, for which the cytotoxicity call is “active”.
For `C[C@@H]1CCCCO[C@@H](CN(C)C(=O)Nc2ccc(F)cc2)[C@H](C)CN([C@H](C)CO)C(=O)c2cc(NC(=O)Nc3ccc(F)cc3)ccc2O1`, the cytotoxicity call is “inactive”.
For the compound `C[C@@H]1CN([C@H](C)CO)C(=O)c2cc(C#CC3CCCC3)cnc2O[C@@H]1CN(C)S(=O)(=O)c1cccc(F)c1`, the cytotoxicity call was “inactive”.
`C[C@H](CO)N1C[C@H](C)[C@H](CN(C)S(C)(=O)=O)OCCCC[C@H](C)Oc2ccc(NS(=O)(=O)c3ccccc3)cc2C1=O`: the cytotoxicity call is “inactive”.
In the case of `COc1ccc(NC(=O)N2CCCCN3[C@H](CN(C)C(C)=O)[C@H](c4ccc(C#Cc5ccccc5)cc4)[C@@H]3C2)cc1` it was “active”; in that of `CN(C)CCCNC(=O)C[C@H]1CC[C@H]2[C@@H](COc3ccc(NC(=O)c4ccc5c(c4)OCO5)cc3C(=O)N2C)O1`, “inactive”.
Consider `C[C@@H]1CN([C@@H](C)CO)C(=O)Cc2cc(NC(=O)Cc3ccccc3)ccc2O[C@@H]1CN(C)Cc1ccc(-c2ccccc2)cc1`, for which the cytotoxicity call is “active”.
The entry for `COCC(=O)Nc1c(I)c(C(=O)NC[C@@H](O)CO)c(I)c(C(=O)N(C)C[C@@H](O)CO)c1I` is “inactive”; for `COc1ccccc1NC(=O)N(C)C[C@H]1Oc2ncc(C#CCN(C)C)cc2C(=O)N([C@H](C)CO)C[C@H]1C` it is “inactive”.
Regarding `O=C(C[C@H]1C[C@@H]2c3cc(NC(=O)Nc4ccc(C(F)(F)F)cc4)ccc3O[C@@H]2[C@@H](CO)O1)NC1CCCCC1`, the cytotoxicity call is “inactive”.
In the case of `Cc1ccc(S(=O)(=O)Nc2ccc3c(c2)CC(=O)N([C@H](C)CO)C[C@H](C)[C@@H](CN(C)Cc2ccc(Oc4ccccc4)cc2)O3)cc1` it was “inactive”; in that of `C[C@@H]1CN([C@@H](C)CO)C(=O)Cc2cc(NC(=O)C3CCCCC3)ccc2O[C@@H]1CN(C)Cc1ccc(C(F)(F)F)cc1`, “active”; in that of `C=CCOC(=O)[C@@H]1[C@H]2C(=O)O[C@H](c3ccccc3)[C@H](c3ccccc3)N2[C@H](c2ccc(OCCOC(=O)[C@@H]3C[C@@H]4C(=O)N5CCC[C@H]5C(=O)N4[C@@H]3c3ccc(O)cc3)cc2)[C@@]12C(=O)Nc1ccccc12`, “inactive”.
In the case of `NC(=O)C1CCN(C(=O)c2ccco2)CC1` it was “inactive”; in that of `COCC(=O)N[C@H]1C=C[C@@H](CC(=O)N2CCCCC2)O[C@@H]1CO`, “inactive”; in that of `COC(=O)c1cn(C)cn1`, “inactive”.
Consider `COc1ccc(CN(C)C[C@@H]2OCCCC[C@@H](C)Oc3ccc(NC(=O)Nc4cccc5ccccc45)cc3C(=O)N([C@@H](C)CO)C[C@@H]2C)cc1`, for which the cytotoxicity call is “inactive”.
The entry for `O=C(CN1C(=O)c2cccc3cccc(c23)C1=O)N1CCN(CCN2C(=O)[C@@H]3[C@@H](C2=O)[C@@H]2C=C[C@@H]3C2)CC1` is “inactive”.
Regarding `C[C@@H]1CN([C@@H](C)CO)C(=O)c2cc(NS(C)(=O)=O)ccc2O[C@H]1CN(C)C(=O)Nc1ccc(C(F)(F)F)cc1`, the cytotoxicity call is “inactive”.
As for `O=C(C[C@@H]1C[C@H]2c3cc(NC(=O)C4CCOCC4)ccc3O[C@H]2[C@@H](CO)O1)NCc1ccc2c(c1)OCO2`, the cytotoxicity call was “inactive”.
In the case of `C[C@@H]1CN([C@@H](C)CO)C(=O)c2cccc(NS(C)(=O)=O)c2O[C@@H]1CN(C)C(=O)Nc1ccc(C(F)(F)F)cc1` it was “inactive”; in that of `COc1ccc(CN2C[C@@H](C)[C@@H](OC)CN(C)C(=O)c3cc(NC(=O)c4nc5ccccc5s4)ccc3OC[C@@H]2C)cc1`, “inactive”; in that of `C[C@H](O)[C@H](O)[C@@H](O)[C@@H](O)/C=N/NC(=O)c1cccc(C(=O)NO)c1`, “inactive”.
`CC(C)NC(=O)N(C)C[C@@H]1Oc2ncc(-c3ccc(C(=O)N(C)C)cc3)cc2C(=O)N([C@H](C)CO)C[C@H]1C`: the cytotoxicity call is “inactive”.
